From PubChem BioAssay (NCATS)
Records with an inconclusive call do not appear. Entries that show only a call come without a potency. Active and inactive are the calls of the source. Unless noted, the call rests on the fitted dose curve; in most records, active means well fitted curve in the direction sought with a large enough effect; inconclusive means small, poorly fitted or top-dose-only effect, or another doubt; inactive means no such curve, though single readings can be large; an effect the other way counts as inactive or inconclusive.

Experiments:
[1] = target: Ubiquitin carboxyl-terminal hydrolase 1 (Homo sapiens) (UniProt O94782); assay: Inhibitors of USP1/UAF1: Pilot qHTS (AID 504865); conditions: purified USP1/UAF1, Ub-rhodamine cleavage fluorescence; series mostly up to 114 µM;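 further: rhodamine fluorescence freed from ubiquitin-rhodamine substrate followed over time; top concentration of the series differs between compounds; nearly all actives have a fitted effect of over 35% in size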
Sequence of Ubiquitin carboxyl-terminal hydrolase 1 (Homo sapiens) (O94782 whole entry, looked up): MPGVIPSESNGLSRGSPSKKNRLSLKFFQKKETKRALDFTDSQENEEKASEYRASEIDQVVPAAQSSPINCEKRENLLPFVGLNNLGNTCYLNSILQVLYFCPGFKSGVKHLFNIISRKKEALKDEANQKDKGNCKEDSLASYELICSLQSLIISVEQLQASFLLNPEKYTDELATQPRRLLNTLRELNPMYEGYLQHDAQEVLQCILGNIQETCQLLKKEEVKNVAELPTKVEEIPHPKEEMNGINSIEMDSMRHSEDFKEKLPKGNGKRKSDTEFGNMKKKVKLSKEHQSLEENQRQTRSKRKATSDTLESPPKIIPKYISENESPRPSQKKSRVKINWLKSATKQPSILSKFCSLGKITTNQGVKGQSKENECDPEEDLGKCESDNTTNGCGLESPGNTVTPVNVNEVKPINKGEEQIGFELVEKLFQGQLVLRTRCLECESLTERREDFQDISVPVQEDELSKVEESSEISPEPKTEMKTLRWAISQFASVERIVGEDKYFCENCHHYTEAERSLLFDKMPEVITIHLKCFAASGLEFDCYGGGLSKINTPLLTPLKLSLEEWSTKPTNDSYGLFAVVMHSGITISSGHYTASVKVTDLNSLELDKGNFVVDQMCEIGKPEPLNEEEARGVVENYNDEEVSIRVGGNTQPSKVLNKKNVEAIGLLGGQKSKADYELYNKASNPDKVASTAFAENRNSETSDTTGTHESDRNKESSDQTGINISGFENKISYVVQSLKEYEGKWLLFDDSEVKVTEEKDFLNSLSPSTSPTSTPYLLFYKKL
Summary of the method: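 In 50mM HEPES pH 7.8 containing 0.5mM EDTA, 1mM TCEP, 0.1 mg/ml BSA and 0.01% Tween-20, 1nM USP1/UAF1 is exposed to compound for 15 min, then Ub-Rho (150nM final) is added and fluorescence is read over time.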

[2] = target: Luciferin 4-monooxygenase (Photinus pyralis) (UniProt P08659); assay: Biochemical firefly luciferase enzyme assay for NPC (AID 624030);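 further: purified P. pyralis luciferase at 10 nM with luciferin and ATP substrate; nearly all actives have a fitted effect of over 70% in size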; conditions: purified P. pyralis luciferase, luminescence, 5 min; series mostly up to 58.6 µM
Sequence of Luciferin 4-monooxygenase (Photinus pyralis) (P08659 whole entry, looked up): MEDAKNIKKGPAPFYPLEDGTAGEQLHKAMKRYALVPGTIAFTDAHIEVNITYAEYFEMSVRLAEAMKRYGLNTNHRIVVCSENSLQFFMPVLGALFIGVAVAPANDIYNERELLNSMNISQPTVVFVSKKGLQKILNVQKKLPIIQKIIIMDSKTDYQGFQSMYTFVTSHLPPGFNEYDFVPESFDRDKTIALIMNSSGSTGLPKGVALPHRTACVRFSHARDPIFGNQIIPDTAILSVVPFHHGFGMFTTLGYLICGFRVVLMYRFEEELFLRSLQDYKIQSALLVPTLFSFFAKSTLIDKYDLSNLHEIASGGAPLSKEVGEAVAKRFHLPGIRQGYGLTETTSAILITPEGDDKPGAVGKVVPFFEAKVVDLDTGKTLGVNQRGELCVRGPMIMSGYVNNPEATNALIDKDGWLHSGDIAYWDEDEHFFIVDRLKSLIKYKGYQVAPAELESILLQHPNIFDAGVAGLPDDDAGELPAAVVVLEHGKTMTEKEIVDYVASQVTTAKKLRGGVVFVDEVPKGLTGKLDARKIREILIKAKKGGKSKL
Summary of the method: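 Purified P. pyralis luciferase at 10 nM in 50 mM Tris Acetate (final), luminescence read within 5 minutes of enzyme addition to compounds. Activity normalised to PTC124 versus DMSO; concentration-response curves classed by r2, magnitude and activity.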

[3] = S16 Schwann cell PMP22 intronic element firefly luciferase assay (AID 624032); conditions: S16 rat Schwann cells, PMP22 element FLuc, 24 h; series mostly up to 57.5 µM; further: nearly all actives have a fitted effect of over 30% in size
Summary of the method: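 Rat S16 Schwann cells stably carrying firefly luciferase driven by a PMP22 intronic element, in 10% FBS, treated 24 h at 37 C. ONE-Glo luminescence normalized to PTC124 control and DMSO (0%); curves classed by r2, magnitude and activity.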

[4] = S16 Schwann cell PMP22 intronic element beta-lactamase assay (AID 624044; calls by dose curve; further: nearly all actives have a fitted effect of over 15% in size); conditions: S16 rat Schwann cells, PMP22 element beta-lactamase FRET, 24 h; series mostly up to 38.3 µM
Summary of the method: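 Beta-lactamase reporter under a PMP22 intronic regulatory element in stable S16 rat Schwann cells; 24 h compound exposure. 460 nm blue signal normalized between DMSO (0%) and potassium clavulanate, with 535 nm FRET tracking viability; curves classed by r2 and response.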

3D7 = assay: qHTS profiling for inhibitors of Plasmodium falciparum proliferation (AID 504749); further: nearly all actives have a fitted effect of over 60% in size; further: potency means the concentration at half of the fitted maximal effect; conditions: P. falciparum in erythrocytes, SYBR Green DNA, 72 h; series mostly up to 28.7 µM
Summary of the method: (§1)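 Each compound contacts P. falciparum-infected red blood cells for 72 h at 37 C; lysis buffer (Tris, EDTA, saponin, Triton X, SYBR Green I) is added and fluorescence measured next morning; values normalized to controls.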

7G8 = assay: as above; conditions: P. falciparum in erythrocytes, SYBR Green DNA, 72 h; series mostly up to 28.7 µM
Summary of the method: as §1

AA1029 = assay: as above; conditions: P. falciparum in erythrocytes, SYBR Green DNA, 72 h; series mostly up to 28.7 µM
Summary of the method: as §1

CP192 = assay: as above; conditions: P. falciparum in erythrocytes, SYBR Green DNA, 72 h; series mostly up to 28.7 µM
Summary of the method: as §1

CP194 = assay: as above; conditions: P. falciparum in erythrocytes, SYBR Green DNA, 72 h; series mostly up to 28.7 µM
Summary of the method: as §1

CP203 = assay: as above; conditions: P. falciparum in erythrocytes, SYBR Green DNA, 72 h; series mostly up to 28.7 µM
Summary of the method: as §1

CP247 = assay: as above; conditions: P. falciparum in erythrocytes, SYBR Green DNA, 72 h; series mostly up to 28.7 µM
Summary of the method: as §1

CP260 = assay: as above; conditions: P. falciparum in erythrocytes, SYBR Green DNA, 72 h; series mostly up to 28.7 µM
Summary of the method: as §1

CP286 = assay: as above; conditions: P. falciparum in erythrocytes, SYBR Green DNA, 72 h; series mostly up to 28.7 µM
Summary of the method: as §1

DFO2036 = assay: as above; conditions: P. falciparum in erythrocytes, SYBR Green DNA, 72 h; series mostly up to 28.7 µM
Summary of the method: as §1

DIV14 = assay: as above; conditions: P. falciparum in erythrocytes, SYBR Green DNA, 72 h; series mostly up to 28.7 µM
Summary of the method: as §1

Dd2 = assay: as above; conditions: P. falciparum in erythrocytes, SYBR Green DNA, 72 h; series mostly up to 28.7 µM
Summary of the method: as §1

ICS = assay: as above; conditions: P. falciparum in erythrocytes, SYBR Green DNA, 72 h; series mostly up to 28.7 µM
Summary of the method: as §1

N140 = assay: as above; conditions: P. falciparum in erythrocytes, SYBR Green DNA, 72 h; series mostly up to 28.7 µM
Summary of the method: as §1

PC49 = assay: as above; conditions: P. falciparum in erythrocytes, SYBR Green DNA, 72 h; series mostly up to 28.7 µM
Summary of the method: as §1

TAB165 = assay: as above; conditions: P. falciparum in erythrocytes, SYBR Green DNA, 72 h; series mostly up to 28.7 µM
Summary of the method: as §1

| Structure (SMILES) | Potency [1] | outcome [2] | Potency [3] | outcome [4] | Potency (3D7) | Potency (7G8) | Potency (AA1029) | Potency (CP192) | Potency (CP194) | Potency (CP203) | Potency (CP247) | Potency (CP260) | Potency (CP286) | Potency (DFO2036) | Potency (DIV14) | Potency (Dd2) | Potency (ICS) | Potency (N140) | Potency (PC49) | Potency (TAB165) |
| --- | --- | --- | --- | --- | --- | --- | --- | --- | --- | --- | --- | --- | --- | --- | --- | --- | --- | --- | --- | --- |
| CC1(C)S[C@@H]2[C@H](NC(=O)Cc3ccccc3)C(=O)N2[C@@H]1C(=O)O | inactive | inactive | inactive | inactive | inactive | inactive | inactive | inactive | inactive | inactive | inactive | inactive | inactive | inactive | inactive | inactive | inactive | inactive | inactive | inactive |
| C[C@H](CCC(=O)O)[C@H]1CC[C@@H]2[C@H]3[C@@H](C[C@@H](O)[C@]21C)[C@]1(C)CC[C@H](O)C[C@@H]1C[C@@H]3O | inactive | inactive | inactive | inactive | inactive | inactive | inactive | inactive | inactive | inactive | inactive | inactive | inactive | inactive | inactive | inactive | inactive | inactive | inactive | inactive |
| CC(C)(C)c1ccc(CN2CCN([C@H](c3ccccc3)c3ccc(Cl)cc3)CC2)cc1 | inactive | inactive | inactive | inactive | 6.31 µM (active) | 3.55 µM (active) | 8.91 µM (active) |  |  |  |  | 7.08 µM (active) | 4.47 µM (active) |  | 15.1 µM (active) | 8.91 µM (active) | 2.51 µM (active) | 7.08 µM (active) |  | 7.94 µM (active) |
| O=C(O)[C@@H](O)[C@@H](O)[C@H](O)C(=O)CO | inactive | inactive | inactive | inactive | inactive | inactive | inactive | inactive | inactive | inactive | inactive | inactive | inactive | inactive | inactive | inactive | inactive | inactive | inactive | inactive |
| Cc1onc(-c2c(F)cccc2Cl)c1C(=O)N[C@@H]1C(=O)N2[C@H]1SC(C)(C)[C@H]2C(=O)O | inactive | inactive | inactive | inactive | inactive | inactive | inactive | inactive | inactive | inactive | inactive | inactive | inactive | inactive | inactive | inactive | inactive | inactive | inactive | inactive |
